Residue numbers refer to the chain shown, from its start.
Columns and labels:
Test in all cases: PBM; 200 nM protein, PBS
Conditions in all cases: dsDNA, one strand shown
HESX1 [1] = target: HESX1 (Homo sapiens, UniProt Q9UBX0 95-180, R165K)
HESX1 [2] = target: HESX1 (Homo sapiens, UniProt Q9UBX0 95-180)
HESX1 [3] = target: HESX1 (Homo sapiens, UniProt Q9UBX0 95-180, R109Q)
HESX1 [4] = target: HESX1 (Homo sapiens, UniProt Q9UBX0 95-180, P111T)
HESX1 [5] = target: HESX1 (Homo sapiens, UniProt Q9UBX0 95-180, F115L)
Chain of HESX1 (Homo sapiens, UniProt Q9UBX0 95-180, F115L) (Q9UBX0 95-180 F115L): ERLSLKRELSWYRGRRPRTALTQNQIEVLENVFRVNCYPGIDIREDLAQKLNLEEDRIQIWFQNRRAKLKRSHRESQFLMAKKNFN

NKX2-6 [6] = target: T1, NKX2-6 (Homo sapiens, UniProt A6NCS4 118-204)
T1 sequence: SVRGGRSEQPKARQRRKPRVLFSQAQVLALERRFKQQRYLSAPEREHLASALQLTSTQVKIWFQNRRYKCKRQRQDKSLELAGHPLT

NKX2-6 [7] = target: T2, NKX2-6 (Homo sapiens, UniProt A6NCS4 118-204, F151L)
T2 sequence: T1 sequence with F34L

Chain of HESX1 (Homo sapiens, UniProt Q9UBX0 95-180) (Q9UBX0 95-180): as the sequence (Q9UBX0 95-180 F115L) above, with L21F counted along it
Chain of HESX1 (Homo sapiens, UniProt Q9UBX0 95-180, R109Q) (Q9UBX0 95-180 R109Q): as the sequence (Q9UBX0 95-180 F115L) above, with R15Q, L21F counted along it
Chain of HESX1 (Homo sapiens, UniProt Q9UBX0 95-180, R165K) (Q9UBX0 95-180 R165K): as the sequence (Q9UBX0 95-180 F115L) above, with L21F, R71K counted along it
Chain of HESX1 (Homo sapiens, UniProt Q9UBX0 95-180, P111T) (Q9UBX0 95-180 P111T): as the sequence (Q9UBX0 95-180 F115L) above, with P17T, L21F counted along it

Row | Sequence | binding signal (HESX1 [1]) | binding signal (HESX1 [2]) | binding signal (HESX1 [3]) | binding signal (HESX1 [4]) | binding signal (HESX1 [5]) | binding signal (NKX2-6 [6]) | binding signal (NKX2-6 [7])
1 | AGATTGGG | 7.4 upbm affinity estimate (log intensity, higher = more binding, comparable within an allelic series) | 7.61 upbm affinity estimate (log intensity, higher = more binding, comparable within an allelic series) | 7.3 upbm affinity estimate (log intensity, higher = more binding, comparable within an allelic series) | 7.23 upbm affinity estimate (log intensity, higher = more binding, comparable within an allelic series) | – | – | –
2 | TGGCGCCA | 6.38 upbm affinity estimate (log intensity, higher = more binding, comparable within an allelic series) | 6.62 upbm affinity estimate (log intensity, higher = more binding, comparable within an allelic series) | 6.34 upbm affinity estimate (log intensity, higher = more binding, comparable within an allelic series) | 6.49 upbm affinity estimate (log intensity, higher = more binding, comparable within an allelic series) | 6.34 upbm affinity estimate (log intensity, higher = more binding, comparable within an allelic series) | – | –
3 | CGCCACGA | 6.55 upbm affinity estimate (log intensity, higher = more binding, comparable within an allelic series) | 6.36 upbm affinity estimate (log intensity, higher = more binding, comparable within an allelic series) | 6.47 upbm affinity estimate (log intensity, higher = more binding, comparable within an allelic series) | 6.47 upbm affinity estimate (log intensity, higher = more binding, comparable within an allelic series) | 6.57 upbm affinity estimate (log intensity, higher = more binding, comparable within an allelic series) | – | –
4 | AGAGGAGC | 6.5 upbm affinity estimate (log intensity, higher = more binding, comparable within an allelic series) | 6.51 upbm affinity estimate (log intensity, higher = more binding, comparable within an allelic series) | 6.44 upbm affinity estimate (log intensity, higher = more binding, comparable within an allelic series) | 6.47 upbm affinity estimate (log intensity, higher = more binding, comparable within an allelic series) | 6.59 upbm affinity estimate (log intensity, higher = more binding, comparable within an allelic series) | – | –
5 | CAGCTCGG | 6.3 upbm affinity estimate (log intensity, higher = more binding, comparable within an allelic series) | 6.27 upbm affinity estimate (log intensity, higher = more binding, comparable within an allelic series) | 6.34 upbm affinity estimate (log intensity, higher = more binding, comparable within an allelic series) | 6.3 upbm affinity estimate (log intensity, higher = more binding, comparable within an allelic series) | 6.51 upbm affinity estimate (log intensity, higher = more binding, comparable within an allelic series) | 8.88 upbm affinity estimate (log intensity, higher = more binding, comparable within an allelic series) | 9.23 upbm affinity estimate (log intensity, higher = more binding, comparable within an allelic series)
6 | CAGAGTCA | 6.47 upbm affinity estimate (log intensity, higher = more binding, comparable within an allelic series) | 6.43 upbm affinity estimate (log intensity, higher = more binding, comparable within an allelic series) | 6.67 upbm affinity estimate (log intensity, higher = more binding, comparable within an allelic series) | 6.59 upbm affinity estimate (log intensity, higher = more binding, comparable within an allelic series) | 6.54 upbm affinity estimate (log intensity, higher = more binding, comparable within an allelic series) | – | –
7 | AGCCTCGC | 6.43 upbm affinity estimate (log intensity, higher = more binding, comparable within an allelic series) | 6.5 upbm affinity estimate (log intensity, higher = more binding, comparable within an allelic series) | 6.45 upbm affinity estimate (log intensity, higher = more binding, comparable within an allelic series) | 6.49 upbm affinity estimate (log intensity, higher = more binding, comparable within an allelic series) | 6.46 upbm affinity estimate (log intensity, higher = more binding, comparable within an allelic series) | – | –
8 | ACTCAATA | 7.78 upbm affinity estimate (log intensity, higher = more binding, comparable within an allelic series) | 7.87 upbm affinity estimate (log intensity, higher = more binding, comparable within an allelic series) | 7.28 upbm affinity estimate (log intensity, higher = more binding, comparable within an allelic series) | 7.59 upbm affinity estimate (log intensity, higher = more binding, comparable within an allelic series) | 7.33 upbm affinity estimate (log intensity, higher = more binding, comparable within an allelic series) | – | –
9 | CCCGGAGG | 6.31 upbm affinity estimate (log intensity, higher = more binding, comparable within an allelic series) | 6.31 upbm affinity estimate (log intensity, higher = more binding, comparable within an allelic series) | 6.41 upbm affinity estimate (log intensity, higher = more binding, comparable within an allelic series) | 6.39 upbm affinity estimate (log intensity, higher = more binding, comparable within an allelic series) | 6.42 upbm affinity estimate (log intensity, higher = more binding, comparable within an allelic series) | – | –
10 | AGGACCCC | 6.46 upbm affinity estimate (log intensity, higher = more binding, comparable within an allelic series) | 6.46 upbm affinity estimate (log intensity, higher = more binding, comparable within an allelic series) | 6.63 upbm affinity estimate (log intensity, higher = more binding, comparable within an allelic series) | 6.47 upbm affinity estimate (log intensity, higher = more binding, comparable within an allelic series) | 6.62 upbm affinity estimate (log intensity, higher = more binding, comparable within an allelic series) | – | –

Source: article PMC11006913
